PPC-1+TRAIL kill: kills PPC-1 cancer cells in the presence of TRAIL; PPC-1 cells + TRAIL, ATPLite viability luminescence; cell killing (% activity), % at 4 µM or 5 µM; hit rate 0.41% among 220,000; AID 1443;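 active = cell killing above 50% in the first pass at 4 µM, then a duplicate retest at 5 µM averaging 50% or more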
SENP8 block-1: inhibitors of human SENP8 protease | Q96LD8 | purified SENP8, Z-RLRGG-aminoluciferin cleavage, luminescence | inhibition, % at 10 µM | hit rate 1.2% among 330,000 | AID 2540; in the data active = inhibition above about 50%
Target sequence (Q96LD8 whole entry, looked up): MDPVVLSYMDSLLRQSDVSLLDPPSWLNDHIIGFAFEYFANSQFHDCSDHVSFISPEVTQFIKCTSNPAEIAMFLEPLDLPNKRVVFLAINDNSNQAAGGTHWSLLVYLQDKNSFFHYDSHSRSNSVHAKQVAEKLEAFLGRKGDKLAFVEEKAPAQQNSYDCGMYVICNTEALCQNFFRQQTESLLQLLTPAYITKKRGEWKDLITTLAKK
SENP8 block-2: blocks human SENP8 cleavage of Nedd8 substrate | Q96LD8 | recombinant SENP8, Nedd8 substrate fluorescence | inhibition, % at 20 µM | hit rate 0.64% among 360,000; in the data active = inhibition mostly above about 40%, no sharp cut-off; inactive = mostly below about 27%
SENP7 inh: blocks the human protease SENP7; Q9BQF6; recombinant SENP7, Z-RLRGG-aminoluciferin luminescence, 40 min; inhibition, % at 5 µM; hit rate 1.5% among 330,000;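 active = inhibition above about 50% at the single test dose, limit read from the data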
Target sequence (Q9BQF6 706-1050 limits assumed): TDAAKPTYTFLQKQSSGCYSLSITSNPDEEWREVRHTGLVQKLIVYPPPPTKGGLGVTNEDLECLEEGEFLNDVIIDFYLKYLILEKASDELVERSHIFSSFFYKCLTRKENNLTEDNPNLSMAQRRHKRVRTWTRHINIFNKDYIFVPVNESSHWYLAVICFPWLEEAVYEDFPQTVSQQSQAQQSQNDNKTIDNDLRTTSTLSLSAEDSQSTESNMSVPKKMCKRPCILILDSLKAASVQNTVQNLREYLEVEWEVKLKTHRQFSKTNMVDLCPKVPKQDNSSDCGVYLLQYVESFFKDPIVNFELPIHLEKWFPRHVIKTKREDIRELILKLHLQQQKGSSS
C8 TRAIL sens: sensitizes caspase-8 expressing cells to TRAIL | NB7+C8 cells + TRAIL, ATPlite viability luminescence | inhibition (viability loss, TRAIL sensitization), % at 10 µM | hit rate 1% among 360,000 | AID 624354;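 active = compounds causing at least 50% loss of cell viability in the single-dose screen, relative to plate controls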
SENP6 block: blocks the human protease SENP6 | Q9GZR1 | Recombinant SENP6 catalytic domain, aminoluciferin luminescence | inhibition, % at 10 µM | hit rate 1.8% among 330,000 | AID 2599;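 active = inhibition above about 50% at the single tested dose, limit read from the data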
SENP8 conf: SENP8 (human) inhibition, single concentration confirmation; shares compounds with SENP8 block-2; hit rate 15% among 1,400; purified SENP8, Nedd8-AMC/pro-Nedd8 cleavage fluorescence, 30 min; inhibition, % at 25 µM; AID 624319; in the data active = inhibition mostly above about 39%, no sharp cut-off; inactive = mostly below about 34%
Large screens that a line does not name were inactive (follow-up assays come after a bar, where shown). Most compounds without a hit are left out; they make up all but 3% or so of the library.

COc1cc(/C=N/Nc2nc(N3CCCC3)nc(N3CCCC3)n2)ccc1O	none
O=C(CNC(=O)C12CC3CC(CC(C3)C1)C2)NCc1ccccc1	none (no result: PPC-1+TRAIL kill)
COC(=O)c1ccc(COC(=O)CCNS(=O)(=O)c2ccc(C)c(C)c2)cc1	none (no result: PPC-1+TRAIL kill)
COc1ccc(/C=C/C(=O)NNC(=O)c2ccncc2)c(OC)c1	none (no result: PPC-1+TRAIL kill)
CCOC(=O)c1ccc(-n2c(CN3CCN(CC)CC3)nc3ccc([N+](=O)[O-])cc3c2=O)cc1	SENP8 block-2 41 | SENP8 conf inactive
Cc1cc(C)n(-c2ccc(C(=O)OCC(=O)Nc3ccc(S(=O)(=O)N4CCCCC4)cc3)cc2)n1	SENP8 block-2 48 | SENP8 conf inactive
O=C(CSc1nc2cc(Cl)ccc2s1)NCc1ccc2c(c1)OCO2	SENP8 block-2 44 | SENP8 conf inactive
CC1(C(=O)NS(=O)(=O)c2ccccc2Cl)CCN1C(=O)CC1CC1 (centres undefined)	none (no result: PPC-1+TRAIL kill, SENP8 block-1, SENP7 inh, SENP6 block)
Cc1c(CCC(=O)O)c(=O)oc2cc3occ(-c4ccc(Br)cc4)c3cc12	none (no result: PPC-1+TRAIL kill)
O=C(CCC1CCCC1)N1CCN(C(=O)c2cccnc2)CC1	SENP8 block-2 41 | SENP8 conf inactive
CN(C)C1(CN=Cc2cc(Cl)cc([N+](=O)[O-])c2O)CCCCC1	SENP8 block-2 40 (no result: PPC-1+TRAIL kill) | SENP8 conf inactive
CCC(CO)Oc1cc(NCc2ccncc2)c2ncn(C(C)C)c2c1 (centres undefined)	SENP8 block-2 41 (no result: PPC-1+TRAIL kill) | SENP8 conf inactive
Cc1cnc(C=NNC(N)=S)c2cccc(N)c12	SENP8 block-2 82 (no result: PPC-1+TRAIL kill, SENP8 block-1, SENP7 inh, SENP6 block) | SENP8 conf 43
O=C(C1CC1)N1N=C(c2ccccc2)CC1(O)C(F)(F)C(F)(F)F (centres undefined)	none (no result: PPC-1+TRAIL kill)
O=C(NCc1csc(-c2cccs2)n1)c1ccccc1	none
CCOc1ccc(C=NNc2ccc(S(=O)(=O)Nc3ccccc3C(=O)O)cc2[N+](=O)[O-])cc1	SENP8 block-2 49 (no result: PPC-1+TRAIL kill) | SENP8 conf inactive
Cn1c(=O)n(Cc2ccccc2)c(=O)c2c1nc1n2CCCN1C1CCCCC1	SENP8 block-2 45 (no result: PPC-1+TRAIL kill) | SENP8 conf inactive
COc1cc(CNn2nnnc2N)ccc1OCc1c(Cl)cccc1Cl	SENP8 block-2 44 | SENP8 conf inactive
CCC(C(=O)c1ccc2ncccc2c1)c1ccccc1 (centres undefined)	none
COCCCN1C(=O)C(=O)/C(=C(/O)c2ccc(S(=O)(=O)N3CCCCC3)cc2)C1c1ccc(O)cc1 (centres undefined)	SENP8 block-2 45 (no result: PPC-1+TRAIL kill) | SENP8 conf inactive
c1coc(-c2nnc(-c3ccco3)nn2)c1	SENP8 block-1 55, SENP8 block-2 87, SENP6 block 73 (no result: PPC-1+TRAIL kill) | SENP8 conf 70
Cc1c(Cl)cccc1NC(=O)CSC(C)c1nc2ccccc2c(=O)[nH]1 (centres undefined)	SENP8 block-2 27 (no result: PPC-1+TRAIL kill) | SENP8 conf inactive
CC1=NN(c2ccccc2)C(=O)C1/C=C1/NC(=S)NC1=O (centres undefined)	none
COc1cccc(NC(=O)N(C)C[C@H]2Oc3ncc(Br)cc3C(=O)N([C@H](C)CO)C[C@H]2C)c1	none (no result: PPC-1+TRAIL kill, SENP8 block-1, SENP7 inh, SENP6 block)
O=[N+]([O-])c1ccccc1NC1CCN(Cc2ccccc2)CC1	SENP8 block-2 44 | SENP8 conf inactive
CCS(=O)(=O)N1CCC(C(=O)N2CCc3ccccc3C2)CC1	SENP8 block-2 44 | SENP8 conf 77
CCn1nnnc1NCc1ccc(OCc2c(F)cccc2Cl)c(OC)c1	none
CC(OC(=O)CCN=C1NS(=O)(=O)c2ccccc21)C(=O)Nc1ccc(N(C)C)cc1 (centres undefined)	SENP8 block-2 45 (no result: PPC-1+TRAIL kill) | SENP8 conf inactive
CCOC(=O)c1c(NC(=O)COc2ccccc2C#N)sc2c1CC(C)(C)NC2(C)C	none (no result: PPC-1+TRAIL kill)
O=C(NCCO)C(=O)NCC(c1cccs1)S(=O)(=O)c1ccc(F)cc1 (centres undefined)	none (no result: PPC-1+TRAIL kill, SENP8 block-1, SENP7 inh, SENP6 block)
O=C(NCc1ccc2c(c1)OCO2)C(c1ccco1)N(C(=O)c1csnn1)c1ccccc1 (centres undefined)	SENP8 block-2 41 | SENP8 conf inactive
N#CC1=C(N)Oc2n[nH]c(-c3cccs3)c2C1c1cccs1 (centres undefined)	SENP8 block-2 59 | SENP8 conf inactive
COc1ccc(S(=O)(=O)NNc2nc(C)cc(C)n2)cc1[N+](=O)[O-]	none (no result: PPC-1+TRAIL kill)
Nc1cc(N)cc(-c2nc3ccccc3o2)c1	none (no result: PPC-1+TRAIL kill)
COc1cccc(NC(=O)C2(C)CCN2C(=O)Cc2ccc(C(C)C)cc2)c1 (centres undefined)	none (no result: PPC-1+TRAIL kill, SENP8 block-1, SENP7 inh, SENP6 block)
COc1ccc(C(=O)C=Cc2ccc(OCc3ccccc3)c(OC)c2)cc1OC	none (no result: PPC-1+TRAIL kill, SENP8 block-1, SENP7 inh, SENP6 block)
CC(=O)NS(=O)(=O)c1ccc(NC(=O)CC(C)c2ccccc2)cc1 (centres undefined)	none
Cc1cnc(C(=O)Nc2c(-c3ccccc3)[nH][nH]c2=O)cn1	SENP8 block-2 41 (no result: PPC-1+TRAIL kill, SENP8 block-1, SENP7 inh, SENP6 block) | SENP8 conf 45
CC1=NN(c2ccccc2)C(=O)C1C=Nc1ccc(N(C)C)cc1 (centres undefined)	SENP8 block-2 17 | SENP8 conf inactive
Cc1ccccc1C1=C/C(=C(\SS/C(C(=O)c2ccc(OCC(=O)O)c(Cl)c2Cl)=C2\C=C(c3ccccc3C)SS2)C(=O)c2ccc(OCC(=O)O)c(Cl)c2Cl)SS1	SENP8 block-2 41 (no result: PPC-1+TRAIL kill, SENP8 block-1, SENP7 inh, SENP6 block) | SENP8 conf 56
Cc1cc(C)cc(Nc2ccc([N+](=O)[O-])nc2[N+](=O)[O-])c1	SENP8 block-2 41 | SENP8 conf inactive
O=C(/C=C/c1cccs1)Nc1nncs1	none
COc1ccc(NC(=O)CSc2nc3ccccc3c(=O)n2CCCN2CCC(C)CC2)c(OC)c1	none
Cc1c(C(=S)Nc2ccccc2)cnn1-c1ccc([N+](=O)[O-])cc1	SENP8 block-2 40 | SENP8 conf inactive
CCOC(=O)c1sc2nc3c(SCC(=O)O)cc(C(=O)c4cc(F)ccc4O)cn3c(=O)c2c1C	none (no result: SENP8 block-1, SENP7 inh, SENP6 block)
Nc1sccc1C(=O)NCc1ccccc1	none (no result: PPC-1+TRAIL kill, SENP8 block-1, SENP7 inh, SENP6 block)
O=[N+]([O-])c1cc(F)c2cccnc2c1O	SENP8 block-2 52 | SENP8 conf 93
Cc1[nH]n(-c2ccc([N+](=O)[O-])cc2)c(=O)c1C=NCCc1c(C)[nH]c2ccccc12	SENP8 block-2 42 | SENP8 conf inactive
CCOC(=O)c1cc(CC)sc1NC(=O)COC(=O)c1ccccn1	none (no result: PPC-1+TRAIL kill)
CCOCCCNC(=O)C1CCCN(S(=O)(=O)CC)C1 (centres undefined)	SENP8 block-2 46 | SENP8 conf inactive
C/C(=N\Nc1nc2ccccc2[nH]1)c1ccc([N+](=O)[O-])cc1	SENP8 block-2 54 | SENP8 conf inactive
CCOc1ccc(N2CC(C(=O)Nc3cccc(S(=O)(=O)NC4=NCCC4)c3)CC2=O)cc1 (centres undefined)	none
CC(C)(C)Nc1nc(N2CCCC2)nc(N2CCCC2)n1	SENP8 block-2 44 | SENP8 conf inactive
O=C1Nc2ccc(Br)cc2C12NNc1ccccc1O2 (centres undefined)	SENP8 block-2 43 | SENP8 conf inactive

Bioassay records deposited in PubChem BioAssay by Sanford-Burnham Center for Chemical Genomics.
